DRD3 antagonist: antagonists of human D3 dopamine receptor; max response, negative = inhibition, %; D3R cells, DiscoveRx beta-arrestin luminescence, antagonist mode; stronger effect = lower value; 2.5% of 360,000 active; P35462; in the data active means max response below about -50%; inconclusive means no clear call, values can overlap the other calls; further: on the % scale 0 is the no-effect control and ±100 the full control effect
Target sequence (P35462 whole entry, looked up): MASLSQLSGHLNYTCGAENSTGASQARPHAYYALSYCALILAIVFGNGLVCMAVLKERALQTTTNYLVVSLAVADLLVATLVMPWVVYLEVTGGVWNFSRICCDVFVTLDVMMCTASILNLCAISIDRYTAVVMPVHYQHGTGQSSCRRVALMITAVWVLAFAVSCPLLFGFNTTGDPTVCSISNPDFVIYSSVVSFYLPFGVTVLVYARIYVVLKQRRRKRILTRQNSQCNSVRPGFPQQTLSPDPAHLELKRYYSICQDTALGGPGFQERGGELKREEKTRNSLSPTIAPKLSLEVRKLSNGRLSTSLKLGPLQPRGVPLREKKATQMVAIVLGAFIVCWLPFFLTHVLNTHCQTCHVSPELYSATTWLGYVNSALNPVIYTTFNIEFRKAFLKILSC
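Cells expressing the human receptor were seeded at 1500 cells/well, incubated overnight at 37 degrees C in 5% CO2, then exposed to library compounds with dopamine controls for 90 minutes at 37 degrees C before luminescent detection.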
KB-3-1 tox: kills parental KB-3-1 adenocarcinoma cells; Potency, µM (doses to about 46.1 µM), hits mostly cytotoxic; AID 1347075; KB-3-1 viability, CellTiter-Glo ATP luminescence, 72 h; 1.4% of 400,000 active; further: potency means the concentration at half of the fitted maximal effect; on the % scale 0 is the no-effect control and ±100 the full control effect; nearly all actives have a fitted effect of over 60% in size
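Parental KB-3-1 adenocarcinoma cells in phenol-red-free DMEM with 10% FBS were pin-treated with compounds at several concentrations, incubated 72 h at 37 °C, and viability read by CellTiter-Glo luminescence; concentration-effect curves were fitted after normalization.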
SW480 rerep: induces DNA re-replication in SW480 colon adenocarcinoma cells | Potency, µM (series often up to 46.1 µM), for inactives: at the highest dose re-replication activation, most hits filed as activators | 1.8% of 340,000 active | SW480 DNA re-replication, Hoechst DNA content imaging, 48 h; further: potency means the concentration at half of the fitted maximal effect; % of control where 0% means no effect; nearly all actives have a fitted effect of over 55% in size
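Treated cells incubate 48 hr (37 C, 5% CO2), are stained 40 min with Hoechst, and nuclear fluorescence is enumerated; a rise in nuclei with high DNA signal marks re-replication.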
MCF10A rereplic: induces DNA re-replication in MCF 10a normal breast cells; MCF 10A DNA re-replication, Hoechst nuclear intensity, 48 h; Potency, µM (series often up to 46.1 µM), without a hit: at the top dose activity, positive = re-replication, hits mostly activators; 2.9% of 350,000 active; further: potency means the concentration at half of the fitted maximal effect; % of control where 0% means no effect; nearly all actives have a fitted effect of over 50% in size
DRD3 agonist: agonists of human D3 dopamine receptor; P35462; D3R DiscoveRx beta-arrestin cells, luminescence, 90 min; max activation, %; 0.58% of 410,000 active; AID 652048; in the data active means max activation above about 30%; further: 0% is about no effect
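Agonist-mode cell screen: cells plated at 1500/well and incubated overnight at 37 °C, then exposed to library compounds for 90 min at 37 °C. Detection reagent was added for 30–60 min at room temperature, and luminescence was read.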
KB-V1 MDR tox: kills drug-selected multidrug resistant KB-V1 cells; KB-V1 MDR cells viability, CellTiter-Glo, 72 h; 3.4% of 400,000 active; AID 1347076; Potency, µM (titrated, usually from 46.1 µM), most hits filed as cytotoxic; further: potency means the concentration at half of the fitted maximal effect; on the % scale 0 is the no-effect control and ±100 the full control effect; nearly all actives have a fitted effect of over 60% in size
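Drug-selected KB-V1 cells, grown in DMEM lacking phenol red with 10% FBS, receive compound titrations; after three days at 37 degrees C, surviving cell ATP is quantified by CellTiter-Glo luminescence and responses normalized and curve-fitted.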
Numbers without * were called inactive; i = inactive; ? = inconclusive; nt = not tested or not shown; ! = not active in a repeat; [ ] = another dose, or the depositor's remark. Hits are enriched below; roughly 8.9% of the tested compounds scored in any of these assays. Unless noted, the call rests on the fitted dose curve; in most records, active means well fitted curve in the direction sought with a large enough effect; inconclusive means small, poorly fitted or top-dose-only effect, or another doubt; inactive means no such curve, though single readings can be large; an effect the other way counts as inactive or inconclusive.

SMILES | DRD3 antagonist | KB-3-1 tox | SW480 rerep | MCF10A rereplic | DRD3 agonist | KB-V1 MDR tox
CCOC(=O)/C(=C/C=C1\Sc2cc(C)c(C)cc2N1CC)C(C)=O | 23 | ? | -9% | 21% | 4 | ?
O=C(CSc1nnc(-c2cccnc2)o1)Nc1ccccc1F | -6 | i | -99% | 4% | 1 | i
Cc1nc(-c2ccc(C)c(S(=O)(=O)N3CCC(C(=O)NCc4ccc(Cl)cc4)CC3)c2)no1 | nt | i | nt | nt | -11 | i
COc1ccccc1Nc1c2c(nc3ccc(NC(=O)c4cccc(F)c4)cc13)CCCC2 | nt | 21µM* | nt | nt | -17 | i
O=C1CC(c2ccc(Cl)cc2)CC(=O)C1CS(=O)(=O)c1ccccc1 (configuration not stated) | ? | i | -4% | ? | -13 | i
COc1c(Cl)cc(Cl)cc1C(=O)Nc1ccc(CN2CCCCC2)cc1 | -19 | i | -1% | 12µM* | 1 | i
COCCn1c(SCc2nnc(-c3ccccc3)o2)nc2sc3c(c2c1=O)CCC3 | 9 | i | 1% | 25% | 5 | 6.5µM*
C=CC(=O)Nc1cccc(Nc2nc(N[C@H]3CC[C@H](N(C)C)CC3)nc3c2ncn3C(C)C)c1 | -18 | 18µM* | ? | ? | -23 | i
O=[N+]([O-])c1cc2oc3c(c2c(C=NCc2ccccc2)c1O)CCCC3 | -85* | i | 1% | 12% | 13 | i
COc1ccc(CN(C)C(=O)c2ccc(OCC(=O)Nc3cccc(C(F)(F)F)c3)c(OC)c2)c(OC)c1 | 3 | ? | ? | ? | 7 | ?
CCCOc1ccc(-c2nc(C#N)c(N3CCC(C(N)=O)CC3)o2)cc1 | 18 | i | -1% | ? | 7 | 23µM*
O=S(=O)(Nc1nc(CN2CCOCC2)nc2sc3c(c12)CCCC3)c1cc(F)ccc1F | 22 | i | 3% | 2% | 1 | 10µM*
COc1ccccc1CC(=O)NC1CCCCCC1 | 8 | i | -36% | -9% | -1 | i
COc1cc(C(=O)NCC(c2ccc(N(C)C)cc2)N2CCc3ccccc32)cc(OC)c1OC (configuration not stated) | nt | i | nt | nt | -9 | i
CN=C1S/C(=C\c2ccc(N3CCCC3)c(F)c2)C(=O)N1C | 8 | i | 13µM* | 23µM* | 28 | ?
CCCCCSc1nnc2c(n1)OC(C)N(C(C)=O)c1ccccc1-2 (configuration not stated) | -68* | i | -5% | -1% | -12 | i
CCOc1ccc(OCC(=O)NCCS(=O)(=O)N2CCN(c3ccc(F)cc3)CC2)cc1 | 17 | i | ? | 1% | 38*! | i
O=S1(=O)CCO[C@H]2Cc3ccccc3[C@H]2N1Cc1ccc(Cl)cc1 | -7 | i | 1% | -30% | 54* | i
O=C(NCc1cccs1)C1CC(c2ccccc2O)=NO1 (configuration not stated) | -25 | 16µM* | 23% | 18µM* | -3 | ?
COc1cc(C(C(=O)NC2CCCCC2)N(C(=O)Cc2c[nH]c3ccccc23)c2ccccc2C)cc(OC)c1OC (configuration not stated) | -12 | i | 1% | 17% | 2 | i
Cc1ccc(NC(=O)C2CCN(c3nc4ccccc4nc3C(F)(F)F)CC2)cc1F | nt | i | nt | nt | 11 | i
O=C(NC1CC(=O)N(c2ccc(F)cc2)C1)c1ccc(S(=O)(=O)N2CCCCC2)cc1 (configuration not stated) | nt | nt | nt | nt | -14 | nt
COc1ccccc1NC1=Nc2cccc3cccc1c23 | -20 | i | -50% | ? | -16 | ?
CC(C)(C)c1nnc(NS(=O)(=O)c2cc(Cl)ccc2Cl)s1 | -11 | i | 19% | ? | 4 | i
O=C(N/N=C/c1ccccn1)c1cccc([N+](=O)[O-])c1 | -20 | i | ? | 16% | -9 | i
COCCn1c(SCC(=O)Nc2ccc(F)c(Cl)c2)nc2c(oc3ccccc32)c1=O | nt | i | nt | nt | 5 | i
Cc1ccc2c(c1)c1c(c(=O)n(-c3ccccc3C)c(=O)n1Cc1cccc(F)c1)n2C | nt | ? | nt | nt | -3 | i
CCCN1C(=O)c2[nH]nc(-c3ccccc3O)c2C1c1ccc(OCc2ccccc2)c(OC)c1 (configuration not stated) | nt | 21µM* | nt | nt | 15 | ?

Screening data from PubChem.
